# Reference: the supplement of paper PMC11417369
# ± gives the standard deviation of the averaged measurements. Over roughly 25,000 sequences, “ln(normalized median fluorescence intensity)” has its median near 8.6; the highest 2% begin near 10. For the sample, the highest values were picked, then their nearest neighbours and some sequences at random.
# System: PfAP2-EXP AP2 domain (GST-tagged)
# Assay: gcPBM binding intensity (ln(normalized median fluorescence intensity)); higher = stronger DNA binding
# Procedure, shortened: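 The binding buffer was 1× PBS containing 1% milk, 0.2 mg/ml BSA, 0.5% salmon testes DNA and 0.03% Triton X-100. In it, GST-tagged P. falciparum DNA-binding domains expressed in E. coli were applied for 1 h to an Agilent 4 × 180k array of primer-extended double-stranded 36-bp intergenic genomic probes plus negative controls. Binding intensity, read with Alexa488 anti-GST antibody and a 488 nm scan, is the highest Masliner-normalised natural-log median intensity across replicate spots of either probe orientation.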
row,Sequence,gcPBM binding intensity (ln)
1,GAAATTAAATGACATACACACTATATTATATATTTT [CACACA_site5693],8.34 ± 0.35
2,ATAAATAAAACAAAATGTACAAATATTCATATATTC [XGTACX_site1307],8.49 ± 0.32
3,CATATGATATTATTTTGTACTTATTACAAATATGAA [XGTACX_site7929],8.4 ± 0.42
4,TATAAACCGACGAAAACACACATATGTAAATATATA [CACACA_site491],8.94 ± 0.59
5,GGACAAGTTTTTTACATAAATAAAAAAAATAAAAAA [XGTACX_negctrl_site125],8.44 ± 0.42
6,AAAAAAATAAATAAATGTACATATATAAAACATTGT [XGTACX_site2136],8.87 ± 0.33
7,TAATTTTTATGAAGAAGTACAAAATCTACTATCATA [XGTACX_site4985],7.99 ± 0.38
8,ATAGATATACATATCACACATATATATATATATATA [CACACA_site4985],10.2 ± 0.23
9,TTACAAATATTATAATGTACCCATTTTTTTTGCCTT [XGTACX_site6612],8.47 ± 0.39
10,AAAAAAAAAAAAAAAACACACATGTATACTAGAATA [CACACA_site7108],8.67 ± 0.31
11,ATCAAAAGAAAACACACACACATACATATATATATA [CACACA_site3795],9.81 ± 0.28
12,TACACATACAGACATACACACATACACATATACACA [CACACA_site6918],8.66 ± 0.38
13,TTAAAAAAAAAAAAAAGTACATAAGTATATATAATA [XGTACX_site4295],8.43 ± 0.45
14,CTATATATATATTTCAGTACATATTAAGAATATATA [XGTACX_site4860],8.31 ± 0.38
15,TGTATAATCATATATACACACACATATATATATATA [CACACA_site8674],10.1 ± 0.24
16,AAAACATACATATATACACACATATATATATATATA [CACACA_site1852],10.2 ± 0.23
17,ATATATATATATATATGTACATATATTCGATTATTA [XGTACX_site557],10.29 ± 0.049
18,CATATATAATAATATTGTACATATATAATAATAATA [XGTACX_site3338],8.4 ± 0.35
19,ATTACAAATATAATATGTACTTAAATATAATTAAAA [XGTACX_site7038],8.17 ± 0.34
20,AATATATATATATGTGCACACATATATAATATGTAT [CACACA_site716],8.53 ± 0.28

row,Sequence,gcPBM binding intensity (ln)
1,AAAAAAAAAAAATACACACACACATATATATATATA [CACACA_site731],10.2 ± 0.18
2,AAAAAAAACGGACACACACACATAAATATATATAAA [CACACA_site4260],9.02 ± 0.4
3,TATATCTGTATCATTACACACATGTATACTTATTTG [CACACA_site6134],8.74 ± 0.43
4,TGTGCTATATTCATATGTACATATAATTATTATATA [XGTACX_site3549],8.86 ± 0.028
5,AATAAATAAAAAACATGTACAAATATAATATAGCAT [XGTACX_site6429],9.18 ± 0.5
6,AATATTTTAAATATTGCATGCAATGAAAAATGTAAA [TGCATGCA_site139],10.2 ± 0.31
7,AGTTTATAGTGATATTGTACATATATATATATATAT [XGTACX_site572],10.2 ± 0.66
8,AACATATTTTTAAATACACACACATAAAAAAAAAAA [CACACA_site8279],8.59 ± 0.5
9,TCCTTATTTCATATTTTTAAATAATACAAAAAAAAA [CACACA_negctrl_site773],8.06 ± 0.38
10,ATACAACATATATATACACACATATAATAATAATAA [CACACA_site3367],8.62 ± 0.42
11,ATATATATATATATATGTACATAAATATTTTAAAAT [XGTACX_site4980],10.3 ± 0.4
12,AATATTTTTTTTTAAACATGCATATTTGCATTACCC [TGCATGCA_site437],8.58 ± 0.41
13,ATATTTGCCCAAGATAGTACATATATATATATATAT [XGTACX_site7756],10.2 ± 0.24
14,AAATTAAATGTAAGCACACATAAATTATACGCATAT [CACACA_site3335],8.6 ± 0.38
15,TTGTTTAACTTGTTAAATATAATGTATCTGTGGATA [GTGCAC_negctrl_site108],8.12 ± 0.4
16,CAATTCAATATATATACACACACACTATTAATAATT [CACACA_site9256],8.52 ± 0.41
17,CAAACAAATATATGTTGTACTTATTATATATACATA [XGTACX_site2998],8.38 ± 0.33
18,AATACGAAGGATAAGAGTACTAATTAAATAAATGAA [XGTACX_site523],8.96 ± 0.28
19,TATTCCCCCCAACACACACACACACCGACATACCAC [CACACA_site8723],10.2 ± 0.23
20,ATATATATATATATATGTACATAATTAATAATTAGA [XGTACX_site5672],10.3 ± 0.25

row,Sequence,gcPBM binding intensity (ln)
1,TTATTTTTCAATGAAAAGGATTATATATATATATAT [CACACA_negctrl_site757],10.2 ± 0.13
2,TATTTATATTTATACACACACACAAAAAAAAAAAAA [CACACA_site6817],8.36 ± 0.57
3,TACACAAGCAGACACACACACATATATATATATATA [CACACA_site1270],10.1 ± 0.53
4,ATATATTTTTACCATACACACATATAACAAATATAT [CACACA_site7706],8.75 ± 0.44
5,ATTATATATATAAAGTGTACAAAAAAAAAAAAAAAA [XGTACX_site3134],8.46 ± 0.33
6,ATAAATATGGAGCACACACACATAAACATACATATA [CACACA_site421],8.84 ± 0.67
7,ATATAAAAAAAAAAAAAAAAATATATATATATATAT [GTGCAC_negctrl_site251],10.2 ± 0.13
8,TAAAAATTAAAGTGTACACATATATATATATATATA [CACACA_site4781],10.2 ± 0.38
9,ATATATATATATATATGTACACACATCAATCATATT [XGTACX_site4005],10.2 ± 0.54
10,TATTACATTGTTGAATGTACTCATTTAAAATTTATA [XGTACX_site7987],8.34 ± 0.38
11,GTTAATATTTTTGGGGGTACTTAAAAAAAAAAAAAA [XGTACX_site1477],9.35 ± 0.26
12,ATCTCTTATATATTCACACACATATATATAATTATA [CACACA_site1502],8.85 ± 0.42
13,TTTTGTTTGTTCGTGACTACATTATGTTGTAAATAC [CACACA_negctrl_site604],8.78 ± 0.38
14,TATGTATCAAATAAATGTACATATATATATATATAT [XGTACX_site2189],10.1 ± 0.49
15,AAATTGGTTCATCAATGTACATGTAAAATAAATCAA [XGTACX_site4795],8.88 ± 0.46
16,AATATATGGTTCCTTGATATTAAATTCAATTTAATG [CACACA_negctrl_site71],8.41 ± 0.52
17,AAAAATAAAAAATATAAAAATATAAAAATATAAAAA [XGTACX_negctrl_site51],8.32 ± 0.38
18,TTTGTTATGGTTTTCTCACACATATATATATATATA [CACACA_site4617],10.4 ± 0.36
